# From PubChem BioAssay
# Rab9 prom act – activators of Rab9 promoter; 320,000 tested, 2.8% active; Potency, µM (titrated, usually from 9.22 µM), for inactives: top-dose activation, negative = inhibition, hits mostly activators; Huh7 Rab9 promoter-luciferase reporter, luminescence, 24 h; further: % of control where 0% means no effect; nearly all actives have a fitted effect of over 60% in size
#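 Luminescence read-out: Huh7 cells stably expressing Rab9-luciferase, treated 24 h with compound at 37 °C, then lysed with luciferase reagent for 10 min at ambient before reading.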
# ELG1 genotoxic – induces genotoxicity in HEK293T cells with luciferase-tagged ELG1; HEK293T ELG1-luciferase reporter, luminescence, 16 h; Potency, µM (series often up to 46 µM), for the others: top-dose activity change, positive = activation, most hits filed as activators; 330,000 tested, 1.3% active; AID 504466; further: % of control where 0% means no effect; nearly all actives have a fitted effect of over 60% in size
#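 Quantitative HTS format in 1536-well plates. HEK293T ELG1-luciferase reporter cells receive test compound and are incubated 16 hr at 37 °C, 5% CO2; ONE-Glo added, 30 min room temperature, then luminescence read.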
# SMN2 splice up – SMN2 splice variant enhancement; HEK293 SMN2-luciferase splicing reporter, luminescence, 30-36 h; Potency, µM (series often up to 46.1 µM), inactives show at the highest dose activity change, positive = activation, actives largely listed as activators; 210,000 tested, 2.8% active; AID 1458; further: % of control where 0% means no effect; nearly all actives have a fitted effect of over 55% in size
#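 qHTS luciferase splicing reporter: luminescence rises when SMN2 exon 7 is included in transfected HEK293 cells. Compound exposure lasted 30-36 h at 37C, with 4.5 mM final sodium butyrate as control, followed by a ONE-Glo read.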
# FLuc counter – counter-screen for miR-21 project: firefly luciferase inhibitors or activators; 360,000 tested, 6.9% active; P08659; AID 588342; Potency, µM (doses to about 57.5 µM), inactives show top-dose activity change, negative = inhibition, most hits filed as inhibitors; purified FLuc, Km substrates, luminescence inhibition;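 further: plate controls were vehicle for no effect and reference inhibitor for full effect; nearly all actives have a fitted effect of over 55% in size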
# Target sequence (P08659 whole entry, looked up): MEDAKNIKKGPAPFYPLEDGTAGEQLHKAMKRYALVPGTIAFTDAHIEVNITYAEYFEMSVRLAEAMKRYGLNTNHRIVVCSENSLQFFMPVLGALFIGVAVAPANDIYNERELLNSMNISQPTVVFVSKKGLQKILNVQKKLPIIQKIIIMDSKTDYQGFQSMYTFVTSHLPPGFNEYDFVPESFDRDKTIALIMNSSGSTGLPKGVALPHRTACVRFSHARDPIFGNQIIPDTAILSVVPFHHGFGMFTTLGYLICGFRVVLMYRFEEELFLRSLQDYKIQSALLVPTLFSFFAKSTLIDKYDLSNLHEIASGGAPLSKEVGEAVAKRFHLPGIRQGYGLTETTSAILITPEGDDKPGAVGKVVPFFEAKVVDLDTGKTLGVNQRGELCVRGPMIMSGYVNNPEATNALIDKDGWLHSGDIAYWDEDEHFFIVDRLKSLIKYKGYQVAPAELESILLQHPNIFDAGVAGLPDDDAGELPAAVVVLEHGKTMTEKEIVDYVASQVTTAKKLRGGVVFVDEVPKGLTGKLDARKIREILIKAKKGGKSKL
#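 Purified P. pyralis luciferase, 10 nM final, with Km-level 10 uM D-luciferin and 10 uM ATP in 50 mM Tris acetate pH 7.5, 10 mM Mg acetate, 0.01% Tween-20, 0.05% BSA; 6-point qHTS titration about 60 µM downward; luminescence read.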
# NPC1 promoter act – activates the NPC1 promoter; Huh7 NPC1 promoter luciferase reporter, 24 h; Potency, µM (titrated, usually from 9.22 µM), without a hit: at the highest dose activation, most hits filed as activators; 320,000 tested, 2.4% active; further: % of control where 0% means no effect; nearly all actives have a fitted effect of over 60% in size
#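 Stably transfected Huh7 (NPC1 promoter→luciferase), 1500 cells/well in Opti-MEM + 10% FBS, 2 h settle, then compound 24 h at 37 °C. Luminescence after 10 min with Amplite reagent.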
# Luc counter – blocks Kinase-Glo luciferase, a counter-screen artifact; 200,000 tested, 0.28% active; AID 1379; Q27757; Potency, µM (doses to about 38.3 µM), for inactives: at the top dose activity change, negative = inhibition, actives largely listed as inhibitors; Kinase-Glo luciferase, ATP luminescence, 8 min; further: on the % scale 0 is the no-effect control and ±100 the full control effect; nearly all actives have a fitted effect of over 60% in size
#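 Compound is pinned into ATP-containing buffer (10 uM ATP, imidazole pH 7.2, 7 mM MgCl2). Kinase-Glo luciferase reagent is then added. Light output is recorded following an 8-min room-temperature incubation.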
# Active calls of the source: *; ? = inconclusive; nt = not tested or not shown; [ ] = another dose, or the depositor's remark. An excerpt weighted towards active compounds, which were near 7.3% of everything screened. The call rests on the fitted dose curve; in most records, active means well fitted curve in the direction sought with a large enough effect; inconclusive means small, poorly fitted or top-dose-only effect, or another doubt; inactive means no such curve, though single readings can be large; an effect the other way counts as inactive or inconclusive. Potency means the concentration at half of the fitted maximal effect.
SMILES,Rab9 prom act,ELG1 genotoxic,SMN2 splice up,FLuc counter,NPC1 promoter act,Luc counter
Cc1oc2c(c1C(=O)Nc1cccc(C(=O)O)c1)CCCC2,?,?,14%,19µM*,?,-1%
O=C(Nc1ccncc1)c1sc2ccccc2c1Cl,?,2%,?,?,?,-4%
COc1ccccc1NC(=O)Cn1cc(C(=O)C2CC2)c2ccccc21,-1%,0%,nt,1%,-1%,nt
O=C(Cc1cccc2ccccc12)NN1C(=O)CSC1=S,-1%,-1%,9%,-16%,-9%,-3%
CCOC(=O)CN(C(=O)CNC(=O)c1cccs1)C(C(=O)NC1CCCCC1)c1cccs1 (centres undefined),0%,-1%,1%,7%,-3%,3%
CCCC(=O)Nc1ccc(NC(=O)c2ccco2)cn1,?,?,nt,?,27%,nt
COc1ccc(OC)c(NC(=O)C2CCCCC2)c1,-10%,1%,5%,-8%,-3%,1%
Cc1cc(C)c2nc(NC(=O)c3ccc([N+](=O)[O-])o3)sc2c1,21%,-7%,nt,?,-1%,nt
Cc1onc(-c2ccccc2)c1C(=O)NCc1ccc(Cl)cc1,0%,-5%,nt,0%,-2%,nt
O=C(N/N=C/c1c[nH]c2ccccc12)c1cc(-c2ccc3ccccc3c2)n[nH]1,-4%,-12%,-28%,9.5µM*,-11%,6%
O=C1c2ccccc2-c2nnc(-c3ccc(F)cc3)cc21,0.32µM*,?,2.5µM*,0.43µM*,?,5µM*
CNC(=O)c1c(NC(=O)C2=COCCO2)sc2c1CCC(C)C2 (centres undefined),20%,14%,nt,2.7µM*,-1%,nt
COC(=O)Cc1[nH]n(-c2ccccc2)c(=O)c1C=Nc1ccc(C)cc1,-3%,2%,nt,9.5µM*,0%,nt
CC1(NC(=O)Cc2csc(-c3ccc(Cl)cc3)n2)CCS(=O)(=O)C1 (centres undefined),nt,1%,nt,nt,nt,nt
Cc1ccc2nc(CCc3ccc(N)cc3)[nH]c2c1,3.2µM*,?,nt,15µM*,2.8µM*,nt
Cc1ccc(S(=O)(=O)N2CCC(C(=O)OCC(=O)NCCc3ccccc3)CC2)cc1C,1%,0%,nt,9%,-6%,nt
CCCn1nnc(NC(=O)c2ccc(Br)cc2)n1,4µM*,9.2µM*,14µM*,?,?,4%
COc1ccc(S(=O)(=O)N(C)C)cc1NC(=O)c1ccc2c(c1)OCCO2,-6%,1%,nt,-2%,0%,nt
COc1ccc(N2CCN(C(=O)c3cc4ccccc4o3)CC2)cc1,-5%,6%,nt,-1%,10%,nt
C/C(=N\NC(=O)c1ccccn1)c1ccc(Cl)cc1,0.56µM*,?,nt,2.4µM*,0.79µM*,nt
O=C(NCCc1ccccc1)c1ccc2nc(N3CCCCC3)sc2c1,nt,nt,2%,?,nt,nt
Cc1ccc(CNC(=O)CCC(=O)c2cccs2)cc1,1%,0%,-20%,-20%,-1%,-3%
Cc1cccc(-c2noc(Cc3ccccc3)n2)c1,?,?,?,?,?,-6%
CCOC(=O)c1sc(NC(=O)c2ccc(C)s2)cc1C,1.1µM*,18%,22µM*,0.85µM*,?,-8%
O=C(Nc1cccc2ccccc12)/C(Cl)=C/c1ccccc1,7%,1%,10%,12µM*,2%,7%
SMILES,Rab9 prom act,ELG1 genotoxic,SMN2 splice up,FLuc counter,NPC1 promoter act,Luc counter
COc1cc(NC(=O)CN(C)S(=O)(=O)c2ccc3c(c2)CC(C)N3C(C)=O)cc(OC)c1 (centres undefined),-4%,-5%,nt,2%,-1%,nt
CCc1c(C)sc(NC(=O)c2ccoc2C)c1C(N)=O,20%,8%,nt,11µM*,20%,nt
Cc1ccc(C)c(N(CC(=O)NN=C2CCCCCCC2)S(C)(=O)=O)c1,0%,-3%,7%,4%,2%,1%
Cn1c(=O)c2c(nc(N3CCOCC3)n2CC(=O)c2ccccc2)n(C)c1=O,10%,1%,-4%,2%,10%,0%
O=C(Nc1ccc2c(c1)OCCO2)c1ccc(Cl)c([N+](=O)[O-])c1,-1%,?,18µM*,?,-3%,-3%
CN(C)c1ccc(N/C=C/C(=O)c2ccco2)cc1,2.8µM*,?,nt,0.27µM*,3.5µM*,3.5µM*
O=c1oc(/C=C/c2ccc([N+](=O)[O-])s2)nc2ccccc12,24%,?,nt,?,?,nt
CN1Cc2sc(NC(=S)NC(=O)c3ccccc3)c(C#N)c2CC1(C)C,9%,?,nt,13µM*,8%,nt
O=C(COc1ccccc1N1C(=O)c2ccccc2C1=O)c1ccc(Cl)cc1,15%,18µM*,22%,4%,13%,4%
Cc1ccc(Nc2c(-c3ccc(C)cc3)nc3c(C)cccn23)cc1,nt,nt,-2%,-2%,nt,nt
Cc1ccc(NC(=O)CCC(=O)c2cccs2)cc1,-3%,9%,-24%,11µM*,0%,0%
CC(=O)Nc1ccc(Nc2nc3ccc(Cl)cc3n3cnnc23)cc1,nt,nt,-7%,-1%,nt,nt
CC(Sc1nc2ccccc2o1)C(=O)O (centres undefined),4%,?,-19%,15µM*,-3%,-25%
Cc1cc(CCN2CCC(=O)NC2=S)ccc1OC(C)C,-2%,-1%,-12%,-13%,0%,0%
COc1ccccc1NC(=S)NNC(=O)c1nn(C)c(C)c1Br,0%,7%,22%,15µM*,14%,2%
O=C1/C(=C/c2ccco2)CCc2ccccc21,?,7.3µM*,?,2.1µM*,4µM*,?
CCOc1cc(/C=C2/SC(=S)NC2=O)ccc1OC(=O)c1ccco1,13%,0%,-4%,24µM*,4%,-1%
CCn1cc(C(=O)N2CCN(c3cc(Cl)ccc3C)CC2)c2cc(OC)c(OC)cc2c1=O,nt,nt,9%,4%,nt,nt
CCOC(=O)COc1ccsc1C(=O)OC,3%,0%,0%,0%,2%,-2%
COc1ccc(-c2nc(C#N)c(NCc3ccco3)o2)cc1,?,?,20µM*,13µM*,?,3%
COc1ccc(C2CC(=O)N(CCCN(C)CCc3ccc(OC)c(OC)c3)C2)cc1 (centres undefined),-3%,-13%,-7%,-2%,-6%,8%
CC(=O)c1c(C)[nH]c(C(=O)OCc2ccccc2)c1C,?,18µM*,?,15µM*,?,-3%
CCCCNC(=O)Nc1ccccc1C(=O)Nc1ccc(OC)cc1,13%,8%,13%,11µM*,2%,-3%
COc1ccc(OC)c(CC(NC(C)=O)C(=O)NC2CCN(C(=O)c3cccc(C)c3)CC2)c1 (centres undefined),4%,-2%,nt,1%,1%,nt
O=C(NCc1ccccc1)c1ccc(-c2ccccc2F)o1,?,13µM*,32µM*,13µM*,26%,2%
COc1ccc(S(=O)(=O)N(C)C)cc1NC(=O)COC(=O)c1nc2nccc(C)n2n1,-2%,3%,nt,1%,-4%,nt
CCOc1cc(/C=N/NC(=O)c2ccc(NC(=O)C3CC3)cc2)ccc1O,18%,-5%,nt,?,0%,nt
